Measurements reported in the supplement of paper PMC12350171.
Structures can show the parent of a compound that is named as a salt. Values without a mark were called inactive.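 Rule for the calls: active = normalised median growth AUC below 0.1 of DMSO control; inactive = AUC 0.1 or higher.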

test system: S. enterica typhimurium WT; experiment: growth AUC normalised to DMSO control (median) (fraction of control); higher = less growth inhibition, active = hit call of the paper; conditions: 20 µM
In short: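 In 96-well plates of mGAM seeded at OD578 0.01, strains that had been passaged twice overnight without oxygen were exposed to approved-drug library compounds at 20 μM with 1% DMSO. Hourly OD578 readings were taken for 24 h in an anaerobic incubator. The trapezoidal-rule area under the curve, with curves truncated at entry into stationary phase, was expressed relative to same-plate vehicle wells as the median of three biological replicates.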
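Note: active when median AUC fell below 0.1.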

| Structure (SMILES) | growth AUC normalised to DMSO control |
| --- | --- |
| O=P(O)(O)C(O)(Cc1cccnc1)P(=O)(O)O [Risedronic acid monohydrate] | 1.01 |
| NCCc1c[nH]cn1 [Histamine dihydrochloride] | 1 |
| O=C(NCCCN1CCOCC1)c1ccc(Cl)cc1 [Eprobemide] | 1.01 |
| CC[C@H]1OC(=O)C[C@@H](O)[C@H](C)[C@@H](O[C@@H]2O[C@H](C)[C@@H](O[C@H]3C[C@@](C)(O)[C@@H](O)[C@H](C)O3)[C@H](N(C)C)[C@H]2O)[C@@H](CC=O)C[C@@H](C)C(=O)/C=C/C(C)=C/[C@@H]1CO[C@@H]1O[C@H](C)[C@@H](O)[C@@H](OC)[C@H]1OC [Tylosin] | 0.997 |
| Cc1ncc(C[n+]2csc(CCO)c2C)c(N)n1 [Thiamine hydrochloride] | 0.998 |
| CCOc1cc(N)c(Cl)cc1C(=O)NCC1CN(Cc2ccc(F)cc2)CCO1 (stereo unspecified) [Mosapride] | 0.988 |
| CCN1CCN(C(=O)N[C@@H](C(=O)N[C@@H]2C(=O)N3[C@@H]2SC(C)(C)[C@@H]3C(=O)O)c2ccccc2)C(=O)C1=O [Piperacillin sodium salt] | 0.734 |
| NNc1nncc2ccccc12 [Hydralazine hydrochloride] | 0.996 |
| C=C(CC)C(=O)c1ccc(OCC(=O)O)c(Cl)c1Cl [Ethacrynic acid] | 1 |
| CC(NN)c1ccccc1 (stereo unspecified) [Mebanazine] | 1 |
| Nc1nc2[nH]cc(CCc3ccc(C(=O)N[C@@H](CCC(=O)O)C(=O)O)cc3)c2c(=O)[nH]1 [Pemetrexed disodium] | 1.01 |
| Cc1ncc([N+](=O)[O-])n1CCO [Metronidazole] | 1.04 |
| Cc1[nH]cnc1CN1CCc2c(c3ccccc3n2C)C1=O [Alosetron hydrochloride] | 1 |
| CCOc1ccccc1C(N)=O [Ethenzamide] | 1 |
| CC(C)NC[C@H](O)COc1cccc2ccccc12 [(S)-(-)-Propranolol hydrochloride] | 0.989 |
| C[C@H](O)[C@H](O)[C@H]1CNc2[nH]c(N)nc(=O)c2N1 [Sapropterin dihydrochloride] | 1.01 |
| CN(CCCN1c2ccccc2CCc2ccccc21)CC(=O)c1ccc(Cl)cc1 [Lofepramine] | 0.985 |
| CC(C)NC[C@@H](O)COc1cccc2ccccc12 [(R) Propranolol hydrochloride] | 0.984 |
| O=C1C(=O)c2ccccc2C(O)=C1C1CCC(c2ccc(Cl)cc2)CC1 (stereo unspecified) [Atovaquone] | 0.992 |
| NC(N)=Nc1nc(CSCCN/C=N/S(=O)(=O)c2ccc(Br)cc2)cs1 [Ebrotidine] | 0.998 |
| O=C(O)c1cc(/N=N/c2ccc(S(=O)(=O)Nc3ccccn3)cc2)ccc1O [Sulfasalazine] | 1.01 |
| C[C@]12CC[C@@H]3c4ccc(O)cc4CC[C@H]3[C@@H]1C[C@@H](O)[C@@H]2O [Estriol] | 1 |
| Cn1c(=O)c2nc[nH]c2n(C)c1=O [Theophylline monohydrate] | 1.01 |
| COc1cc([C@@H]2c3cc4c(cc3[C@@H](O[C@@H]3O[C@@H]5CO[C@@H](C)O[C@H]5[C@H](O)[C@H]3O)[C@H]3COC(=O)[C@H]23)OCO4)cc(OC)c1O [Etoposide] | 1 |
| CCOCC(O)COc1ccc(NC(=O)CC[S+](C)C)cc1 (stereo unspecified) [Suplatast Tosylate] | 1 |
| CC(C(=O)O)c1ccc(N2CC=CC2)c(Cl)c1 (stereo unspecified) [Pirprofen] | 1 |
